Source: PubChem (National Center for Advancing Translational Sciences (NCATS))
An excerpt weighted towards active compounds, which were near 19% of everything screened.
DT40 TDP1 CPT: DT40-hTDP1 cell growth loss with CPT; chicken DT40 Tdp1-/-;hTDP1 cells + 20 nM CPT, ATP luminescence, 48 h; Potency, µM (doses to about 46.2 µM), for inactives: top-dose activity change, negative = growth inhibition, actives largely listed as inhibitors; 420,000 compounds, 12% hits; note: nearly all actives have a fitted effect of over 55% in size
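Chicken DT40 Tdp1-/- cells stably complemented with human TDP1 were seeded at 400 cells/well in medium containing 20 nM camptothecin, exposed to pin-transferred compounds, and grown at 37 °C for at least 48 hr. Viability was read as ATP luminescence.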
HT1080-NT tox: kills 2HG-producing HT-1080-NT fibrosarcoma cells; 360,000 compounds, 1.6% hits; HT-1080-NT fibrosarcoma viability, CellTiter-Glo ATP luminescence, 48 h; Potency, µM (highest dose often 46.1 µM), inactives show at the top dose activity, negative = less viability, usual class: cytotoxic;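 note: NT is the 2HG producing partner of a matched IDH1 knockdown line; 0% = DMSO-treated cells and -100% = media-only wells without cells; nearly all actives have a fitted effect of over 55% in size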
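Viability by CellTiter-Glo luminescence after 48 h compound exposure at 37C of HT-1080-NT cells (750/well, RPMI, 5% FBS). % activity scaled between DMSO wells and medium-only wells, then curve-fitted and categorized by curve class.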
DT40 TDP1 no CPT: qHTS for Inhibitors of human tyrosyl-DNA phosphodiesterase 1 (TDP1): qHTS in cells in absence of CPT | DT40 Tdp1-/- hTDP1 cells, no CPT, ATP luminescence, 48 h | Potency, µM (highest dose often 46.2 µM), without a hit: at the top dose activity change, negative = growth inhibition, usual class: inhibitors | 420,000 compounds, 15% hits | AID 686978, 2013; note: nearly all actives have a fitted effect of over 55% in size
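Camptothecin absent (DMSO only). Human TDP1-complemented DT40 knockout cells, 400 cells/well, 37 °C for minimum 48 hr; ATP measured via CellTiter-Glo, 30 min dark incubation, luminescence.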
KB-V1 MDR tox: KB-V1 MDR subline cytotoxicity. KB-V1 MDR cells viability, CellTiter-Glo, 72 h. Potency, µM (doses to about 46.1 µM), hits mostly cytotoxic. 400,000 compounds, 3.4% hits. AID 1347076; note: nearly all actives have a fitted effect of over 60% in size
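Luminescent ATP read-out (CellTiter-Glo, 10 min) measures survival of drug-selected KB-V1 MDR cells after 72 h, 37 degrees C compound exposure. Medium: phenol-red-free DMEM, 10% FBS. Values from fitted concentration-response curves.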
KB-3-1 tox: kills parental KB-3-1 adenocarcinoma cells; Potency, µM (top dose mostly 46.1 µM), usual class: cytotoxic; AID 1347075; 400,000 compounds, 1.4% hits; KB-3-1 viability, CellTiter-Glo ATP luminescence, 72 h; note: nearly all actives have a fitted effect of over 60% in size
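Cytotoxicity measured as CellTiter-Glo luminescence after 72 h at 37 C. Compound titrations were pinned onto drug-naive KB-3-1 parental adenocarcinoma cells grown in DMEM with 10% FBS, and normalized data fitted to concentration-response curves.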
HT1080 IDH1KD tx: HT-1080 IDH1 knockdown cell toxicity (counter line). 360,000 compounds, 2% hits. HT-1080 IDH1 knockdown viability, ATP luminescence, 48 h. AID 686971. Potency, µM (series often up to 46.1 µM), inactives show top-dose activity, negative = toxicity, usual class: cytotoxic;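 note: 0% = DMSO wells and -100% = cell-free medium wells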
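After a 2 h attachment period, IDH1KD HT-1080 cells took pin-transferred compound for 48 h at 37 °C; ATP-based luminescence after 10 min room-temperature reagent incubation reported viability.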
Numbers without * were called inactive; i = inactive; ? = inconclusive; nt = no result shown. Calls come from the whole dose curve; as a rule, active = well fitted curve in the direction sought with a large enough effect; inconclusive = small, poorly fitted or top-dose-only effect, or another doubt; inactive = no such curve, though single readings can be large; an effect the other way counts as inactive or inconclusive. Unless noted, % is set by controls: 0 for no effect and ±100 for the full control effect; potency is the fitted concentration of half-maximal effect.

SMILES	DT40 TDP1 CPT	HT1080-NT tox	DT40 TDP1 no CPT	KB-V1 MDR tox	KB-3-1 tox	HT1080 IDH1KD tx
CCCN1CCN(CCCNC(=O)c2ccc3c(c2)sc2nc(-c4ccc(C)cc4)cn23)CC1	1.3µM*	nt	1.2µM*	nt	nt	nt
O=C(COc1cccnc1[N+](=O)[O-])NCCc1ccc(F)cc1	10%	1%	1%	i	i	11%
Cc1cc(-c2nc3cc(F)ccc3s2)ccc1N	-17%	-10%	-6%	18µM*	?	-32%
Cc1ccccc1C[n+]1cccc2ccccc21	?	23%	15µM*	i	?	-9%
N#Cc1ccc(-c2ccc(OCC(=O)NCCc3ccccc3)cc2)cc1	?	3%	12µM*	5.2µM*	i	1%
C=CC[C@H](CC(=O)N(CCO)Cc1ccccc1)C(=O)N[C@H](COC(=O)[C@H](CC=C)CC(=O)OC(C)(C)C)Cc1ccccc1	23µM*	-13%	21µM*	i	i	-13%
Cc1ccc(Cl)cc1N1CCN(C(=O)c2cc3c(-c4ccccc4F)nn(C)c3s2)CC1	?	nt	15µM*	i	i	nt
CCc1nc2sc3c(O)cc(=O)[nH]c3c2cc1C	?	-2%	12µM*	i	i	-6%
Cc1ccc(Cn2cc(CN3CC(N4CCSCC4)CS3(=O)=O)nn2)cc1 (centres undefined)	-4%	12%	-22%	i	i	?
CCN1CCN(Cc2nc3cc(NC(=O)c4cc(OC)c(OC)c(OC)c4)ccc3n2CC)CC1	-19%	nt	-16%	?	i	nt
CCCCCNC(=O)C(CCc1ccccc1)n1c(=O)c(-c2cc3ccccc3[nH]2)nc2ccccc21 (centres undefined)	?	-21%	?	i	i	?
O=C(C1CCC1)N1CCc2cc(S(=O)(=O)N3CCCCC3)ccc21	?	4%	?	i	i	10%
CCCCN1C(=O)C(O)(CC(=O)c2ccc(C)cc2C)c2cc(Br)ccc21 (centres undefined)	16µM*	nt	16µM*	i	i	nt
CN1C(=O)c2cccc3c(S(=O)(=O)N(C)C)ccc1c23	-1%	-6%	-6%	i	i	-19%
Cc1ccc(CNC(=O)CN(C)S(=O)(=O)c2ccc3c(c2)c(=O)n(C)c(=O)n3C)cc1	-8%	nt	-6%	i	i	nt
O=C(C1CC1)N1c2ccccc2Sc2ccccc21	?	?	?	?	21µM*	18µM*
CC1CCC(C(=O)NC(C(=O)OCC(=O)c2ccccc2)C(C)C)CC1 (centres undefined)	18µM*	nt	18µM*	i	i	nt
Cc1ccnc(OC(C(=O)O)C(OCc2ccccc2)(c2ccccc2)c2ccc(C(F)(F)F)cc2)n1 (centres undefined)	21µM*	-15%	?	i	i	-22%
Cc1cccc(C(=O)NC(=O)Nc2ccc(-c3cc(C(F)(F)F)nn3-c3ccccc3)cc2)c1	-15%	nt	?	i	i	nt
CCN1C(=O)[C@H]2[C@@H](c3ccc(C)cc3)N[C@]3(CCCN(CCC(C)C)C3=O)[C@H]2C1=O	-7%	5%	-28%	?	i	3%
OCc1nc2ccccc2n1CC(O)COc1ccccc1 (centres undefined)	-16%	1%	-15%	i	i	5%
CCOC(=O)c1cccc(NC(=O)C2CCN(S(=O)(=O)c3cn(C)cn3)CC2)c1	0%	nt	-18%	nt	nt	nt
Cc1ccc2nc(SCC(=O)N3N=C(c4cccs4)CC3c3ccc(F)cc3)nc(=O)n2c1 (centres undefined)	-19%	-26%	?	i	i	-27%
COc1ccc(N2C(=O)C3CCCN3C2=S)cc1 (centres undefined)	-16%	17%	?	i	i	15%
O=S(=O)(Nc1ccccc1)c1ccc(Oc2ncc(C(F)(F)F)cc2Cl)cc1	15µM*	?	?	?	?	?
SMILES	DT40 TDP1 CPT	HT1080-NT tox	DT40 TDP1 no CPT	KB-V1 MDR tox	KB-3-1 tox	HT1080 IDH1KD tx
CC(C)OC(=O)Nc1ccc2c(c1)N(C(=O)N1CCN(C)CC1)c1ccccc1CC2	12µM*	23µM*	13µM*	?	?	23µM*
CCCNC(=O)OCc1cccnc1Sc1ccc(C)cc1	?	0%	15µM*	?	i	-12%
COc1ccc(N(CC(=O)NCCSCc2ccccc2Cl)S(C)(=O)=O)cc1Cl	12µM*	-3%	?	i	i	-1%
COc1cc2sc3cc(NCCCN4CCOCC4)ccc3c(=O)c2cc1OC	?	1%	?	i	i	-4%
NNC(=O)C(Cc1cnc[nH]1)NC(=O)OCc1ccccc1 (centres undefined)	10%	3%	7%	i	i	15%
CC1CCN(S(=O)(=O)c2cc(C(=O)N3CCN(c4ncccn4)CC3)ccc2Br)CC1	?	-1%	23µM*	i	i	-20%
Cc1cc(NC(=O)CCCN2C(=O)/C(=C/c3ccccc3Cl)SC2=S)no1	?	1%	?	21µM*	?	-2%
O=C(Nc1cc(Cl)cc(Cl)c1)c1ccc(F)c(S(=O)(=O)N2CCc3ccccc32)c1	5.8µM*	nt	9.2µM*	nt	nt	nt
O=C(COc1ccccc1F)Nc1nnc(C2CCCC2)s1	12%	8%	-12%	i	i	0%
Fc1cccc(-c2cc3nc(-c4ccccc4)cc(N4CCC5(CC4)OCCO5)n3n2)c1	?	-11%	23µM*	i	i	-15%
Cc1ccccc1NC(=S)NC(=O)c1cc(-c2ccccc2)nc2ccccc12	?	2%	?	i	i	-15%
O=C(O)/C=C/c1ccc2ccccc2n1	?	-24%	-27%	i	i	-22%
O=C1NC[C@H](CCCCN2C[C@H](Cc3ccc(O)cc3)N(CC3CCCCC3)C(=O)C2=O)N(Cc2ccccc2)C1=O	-1%	18%	-21%	i	i	25%
